Only some compounds are listed: those with a hit (about 1.1% of all), similar ones and a draw of the others.
ALOX12 inh = blocks human arachidonate 12S-lipoxygenase | P18054 | purified 12hLO, xylenol orange hydroperoxide absorbance | Potency, µM (titrated, usually from 108 µM), most hits filed as inhibitors | 580,000 compounds, 1.1% hits | AID 1671190
Target sequence (P18054 whole entry, looked up): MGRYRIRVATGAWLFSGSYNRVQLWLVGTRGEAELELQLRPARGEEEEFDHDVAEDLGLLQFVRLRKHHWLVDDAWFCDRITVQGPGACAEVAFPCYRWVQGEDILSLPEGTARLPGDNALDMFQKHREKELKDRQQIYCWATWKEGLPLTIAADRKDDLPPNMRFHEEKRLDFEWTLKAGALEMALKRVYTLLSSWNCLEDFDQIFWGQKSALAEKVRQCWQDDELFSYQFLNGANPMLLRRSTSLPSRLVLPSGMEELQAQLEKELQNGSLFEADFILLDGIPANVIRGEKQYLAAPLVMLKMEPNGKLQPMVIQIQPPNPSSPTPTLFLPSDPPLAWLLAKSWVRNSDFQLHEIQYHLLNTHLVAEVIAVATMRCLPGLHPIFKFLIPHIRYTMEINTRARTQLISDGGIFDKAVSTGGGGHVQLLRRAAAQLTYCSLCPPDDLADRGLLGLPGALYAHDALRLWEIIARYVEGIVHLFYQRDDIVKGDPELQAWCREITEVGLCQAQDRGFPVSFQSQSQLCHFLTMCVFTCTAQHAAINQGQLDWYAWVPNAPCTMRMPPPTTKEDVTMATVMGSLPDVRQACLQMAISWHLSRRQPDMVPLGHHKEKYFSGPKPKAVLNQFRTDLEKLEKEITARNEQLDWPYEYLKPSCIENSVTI
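Purified human 12hLO (150 nM final) in 25 mM Hepes, 0.01% Triton X-100, pH 7.0 was preincubated 15 min at room temperature with compound. Then 40 uM arachidonic acid was added, 30 min. Hydroperoxide was read by Fe-XO absorbance ratio 573/405 nm.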
Apoferritin bind = binds horse apoferritin like a general anesthetic | P02791 | apoferritin/1-aminoanthracene competitive binding, fluorescence | Potency, µM (series often up to 77.5 µM), actives largely listed as inhibitors | 350,000 compounds, 0.074% hits; note: nearly all actives have a fitted effect of over 20% in size
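Horse-spleen apoferritin (10 uM) was mixed with 50% saturated 1-aminoanthracene in PBS, exposed to compounds for 10 min at room temperature, and read for fluorescence (ex 380 nm, em 535 nm). Competitive displacement was fitted with a four-parameter Hill equation.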
GRP78 ERSR act = induces the endoplasmic reticulum stress response in human glioma cells | U87-MG GRP78 promoter luciferase reporter, 16 h | Potency, µM, usual class: activators | 420,000 compounds, 0.02% hits; note: series mostly up to about 76 µM; nearly all actives have a fitted effect of over 35% in size
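Stably transfected U87-MG human glioma cells carrying a GRP78-based luminescent sensor were seeded at 1000 cells/well, pin-dosed with compounds and incubated 16 h. Luciferase reagent was then added, and end-point luminescence was read after 10 min at room temperature.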
Chronic BCR inh = chronic active BCR signaling inhibition | AID 493014 | 340,000 compounds, 0.05% hits | Potency, µM (top dose mostly 46.1 µM), hits mostly inhibitors | ABC-DLBCL IkBa-CBG/CBR reporter, luminescence ratio, 4 h; active = well fitted inhibition curve with a large enough effect in the signal ratio, with a control signal flat, not every such curve was filed as active; inconclusive = small, poorly fitted or top-dose-only effect, or effect the other way, or a change in a side signal; the % refers to the signal ratio
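TMD8 human ABC-DLBCL cells with doxycycline-inducible IκBα–green luciferase fusion and unfused red luciferase, in 0.5% FBS medium; compounds up to 46 uM, 4 h at 37C. Green/red luminescence ratio, filter-overlap corrected, fitted to concentration-response curves.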
A number is an active result; . = inactive; ? = inconclusive; / = no result shown; ! = not confirmed by another sample; [ ] = dose if it differs, or a comment. Unless noted, calls come from the whole dose curve; as a rule, active = well fitted curve in the direction sought with a large enough effect; inconclusive = small, poorly fitted or top-dose-only effect, or another doubt; inactive = no such curve, though single readings can be large; an effect the other way counts as inactive or inconclusive.

SMILES	ALOX12 inh	Apoferritin bind	GRP78 ERSR act	Chronic BCR inh
O=C(c1ccc2c(c1)OCO2)N1CCC2(CC1)NC(=O)N(c1ccccc1Cl)N2	2µM	/	/	/
O=C(CSCCSCC(=O)c1ccccc1)c1ccccc1	.	/	/	/
O=C(N/N=C/c1ccc(-c2ccc(Cl)c(C(=O)O)c2)o1)c1cc2c(ccc3ccccc32)o1	40µM	.	.	?
CCOCCCNc1nc2c(c(=O)n(C)c(=O)n2C)n1Cc1ccc(Cl)cc1Cl	.	/	/	/
Fc1ccc(Nc2nc(NC3CCCCCC3)nc3c2cnn3-c2ccccc2)cc1	.	/	/	/
Cc1cccc(NC(=S)N(Cc2ccc(Cl)cc2)Cc2ccc(C(=O)O)cc2)c1	.	.	.	.
O/N=C/c1cccc(OCc2ccncc2)c1	.	/	/	/
Cc1ccc(C)c(-n2nnnc2SCC(=O)c2ccc(Cl)s2)c1	.	/	/	/
N#C/C(=C\c1ccc(O)c(O)c1)C(=O)NCCCc1ccccc1	28µM!	.	?	?
CCOc1cccc2cc(C(=O)/C=C/c3ccc(C)cc3)c(=O)oc12	.	/	/	/
COc1ccccc1-c1n[nH]c(=S)n1Cc1ccccc1	28µM	.	.	.
Cc1cnc(CCNC(=O)NC(C)(C)C)n1Cc1ccccc1	.	/	/	/
Cc1cccc(C)c1OCCCCn1c(C2CC(=O)N(c3ccc(F)cc3)C2)nc2ccccc21 (configuration not stated)	32µM	.	.	/
COc1ccc(NC(=O)C(c2ccccc2)n2c(=O)c(-c3ccco3)nc3ccccc32)cc1 (configuration not stated)	.	/	/	/
O=C1NC2(CCN(C(=O)c3ccc4c(c3)OCO4)CC2)COc2ccccc21	.	/	/	/
CC(C)(CNC(=O)C(C)(C)C)CNC(=O)C(C)(C)C	.	/	/	/
Nc1ncnc2c1ncn2[C@@H]1O[C@H](COP(=O)(O)OP(=O)(O)OP(=O)(O)OP(=O)(O)OC[C@@H]2O[C@H](n3cnc4c(N)ncnc43)[C@@H](O)[C@H]2O)[C@@H](O)[C@H]1O	?	.	.	/
COc1ccccc1NC(=O)c1cc(-c2ccc(C)o2)nc2ccccc12	?	.	.	.
N#CC1(NC(=O)CSc2c(Cl)cccc2Cl)CCCCC1	14µM	/	/	/
COc1cccc(CN(C)Cc2c(O)ccc3ccccc23)c1	10µM	.	.	?
CCOC(=O)C1(Cc2ccc(Cl)cc2)CCNCC1	.	/	/	/
O=C(Nc1ccc(SC(F)F)cc1)c1cc(-c2ccccc2)nc2ccccc12	40µM	/	/	/
CC1=NOC(=O)/C1=C\c1ccc(-c2ccc(Br)cc2)o1	44.7µM	?	.	?
CCN(CC)c1ccc(NC(=O)c2ccccc2Br)cc1S(=O)(=O)Nc1ccccc1OC	35µM	.	.	?
CC1=NOC(=O)/C1=C\c1ccc(-c2cc(Cl)ccc2Cl)o1	2.24µM	?	.	.
SMILES	ALOX12 inh	Apoferritin bind	GRP78 ERSR act	Chronic BCR inh
CC(C)c1ccc(NC(=S)NC2CCSc3ccccc32)cc1 (configuration not stated)	35µM	/	/	/
CC(C)N=C(N)/N=C(\N)Nc1ccc(Cl)cc1	.[22.9 µM]	.	.	/
O=C1CCN(S(=O)(=O)c2ccccc2)CCCC(C(=O)NCCc2cccnc2)CCN1 (configuration not stated)	.	/	/	/
COC(=O)CC/C(=N/Nc1ccc(Cl)c(Cl)c1)C(=O)OC	16µM	.	.	?
COc1ccc(/C=C/c2cc(C(=O)O)c3ccccc3n2)cc1OC	17.8µM	/	/	/
O=S(=O)(c1ccccc1)n1nc(-c2ccc(Cl)cc2)nc1NCc1ccccc1	.	.	/	/
CCNC(=O)NC(=O)COC(=O)c1cc(-c2ccco2)nc2ccccc12	6.3µM	/	/	/
S=C(Nc1ccc(Nc2ccccc2)cc1)NC1CCCCCC1	44.7µM	.	.	.
O=S(CCCOc1ccc(F)cc1)Cc1ccc(F)cc1 (configuration not stated)	.	/	/	/
Fc1cccc(Cl)c1CNc1ccc(N2CCCC2)cc1	32µM	.	.	?
CN(C(=O)Cc1ccccn1)C1CCc2ccccc21 (configuration not stated)	.	/	/	/
C=CCn1c(-c2ccccn2)n[nH]c1=S	10µM	/	.	/
Cc1ccc(C)c(-c2nn(CC(=O)NCC(F)(F)F)c(=O)c3ccccc23)c1	.	/	/	/
N#C/C(=N\Nc1ccc(S(=O)(=O)N2CCCCCC2)cc1)C(N)=S	?	?	.	?
Cc1ccc(NC(=O)N2CCCCCCNC(=O)[C@@H]3CCCC[C@@H]32)cc1C	.	/	/	/
Cc1cc(-c2ccccc2)cc(C)n1	.	/	.	/
N#CC1=C(N)OC2=C(C(=O)CC(c3ccccc3)C2)C1c1ccoc1 (configuration not stated)	.	.	.	.
S=C(NCCc1ccccc1)Nc1ccc(Sc2ccc(Br)cc2)cc1	35µM	/	/	/
O=C1CSC(=S)N1N=Cc1c(F)cccc1Cl	?	/	.	/
Cc1ccc(-c2csc(Nc3ccc(O)c(C(=O)O)c3)n2)cc1	35µM	/	/	/
COc1ccc(C(=O)N2CCC3(CC2)NC(=O)N(c2ccccc2Cl)N3)cc1F	1.26µM	/	/	/
S=C(NC1CCCCC1)c1ccccc1	31.6µM	/	/	/
CC(=O)Nc1ccc(NC(=O)c2cc(-c3ccccc3)nc3ccccc23)cc1	.	.	.	.
O=C(NC[C@H]1CCCO1)c1cccc2c1C(=O)c1ccc(-c3ccc(F)cc3OCc3ccccc3)cc1S2(=O)=O	?	/	.	.
Oc1c(/C=C/C=C/C=Nc2ccccc2)sc(=S)n1Cc1ccccc1	12.6µM	.	.	?
SMILES	ALOX12 inh	Apoferritin bind	GRP78 ERSR act	Chronic BCR inh
Cc1cccc(C)c1NC(=S)NC(=O)c1ccc(Br)o1	45µM	.	.	.
C=CCNC(=O)N(CCc1ccccn1)Cc1ccc(F)cc1	.	/	/	/
COc1ccc(C(=O)NC(C)c2nnc(SCc3ccc(Cl)c(Cl)c3)n2C)cc1 (configuration not stated)	3.98µM	.	.	.
COC[C@@H]1CN(S(=O)(=O)c2ccc(C)cc2)C[C@H]1c1nc(C)no1	.	/	/	/
CCNc1nc(-c2ccc3c(c2)CCC(=O)N3)cs1	20µM	/	/	/
Cc1cc(C)[n+](C)n1-c1ccccc1	18µM	/	/	/
COCC(=O)Nc1cccc(NC(=O)CC2CCCC2)c1	.	/	/	/
O=C(N/N=C/c1c(Cl)nc2ccccn2c1=O)c1cccnc1	3.2µM	.	.	?
CC1=C(SCc2ccccc2)C(=O)c2ccccc2C1=O	12.6µM	/	.	/
CCCCn1cnc2c(c1=O)c1nc3ccccc3nc1n2Cc1ccc2c(c1)OCO2	7.94µM	.	.	.
CCc1ccc(CNC(=O)Cn2nc(-c3ccc(Cl)cc3)ccc2=O)cc1	.	16µM	.	.
COc1ccc(Cl)cc1NC(=O)N1CCC2(CC1)N=C(c1ccc(C(C)(C)C)cc1)C(=O)N2	.	/	/	/

Screens: PubChem BioAssay, National Center for Advancing Translational Sciences (NCATS)
